From PubChem BioAssay (Tox21)
Results filed as inconclusive are left out. Active and inactive are the calls of the source. Unless noted, calls follow the shape of the full dose curve.

How the values were obtained:
[1] = Nuclear factor erythroid 2-related factor 2/antioxidant responsive element (Nrf2/ARE) small molecule agonists: qHTS cell viability counter screen in human keratinocytes (AID 1919968; active = well fitted curve in the direction sought with a large enough effect in the repeat runs; an effect the other way counts as inactive or inconclusive; also: nearly all actives have a fitted effect of over 55% in size)
Procedure, shortened: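 KeratinoSens cells (HaCaT keratinocytes stably carrying an ARE-luciferase reporter) were seeded at 1,500 cells/well and rested 5 h at 37 C/5% CO2. They were then exposed to compounds in DMSO for 23 h. Viability was read by CellTiter-Fluor fluorescence after 1 h.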

[2] = Nuclear factor erythroid 2-related factor 2/antioxidant responsive element (Nrf2/ARE) small molecule agonists: luciferase reporter gene qHTS assay in human keratinocytes (AID 1919969); also: nearly all actives have a fitted effect of over 35% in size
[3] = target: Gonadotropin-releasing hormone receptor (Homo sapiens) (UniProt P30968); assay: Human gonadotropin-releasing hormone receptor (GnRHR) small molecule agonists, calcium flux assay in GnRHR-HEK293 cells (AID 1920063); also: nearly all actives have a fitted effect of over 35% in size
Procedure, shortened: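 HEK293 cells stably expressing human GnRHR were plated 18 h at 37 °C, loaded with calcium dye 1 h at 37 °C, then given compound in agonist mode; fluorescence (Ex/Em 480/540) read kinetically for 3 min at 1 s intervals.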

[4] = target: KiSS-1 receptor (Homo sapiens) (UniProt Q969F8); assay: Human kisspeptin (KISS1R) small molecule agonists, calcium flux assay in KISS1R-HEK293 cells (AID 1920064; active = well fitted curve in the direction sought with a large enough effect in the repeat runs; an effect the other way counts as inactive or inconclusive)
Procedure, shortened: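 HEK293 cells stably expressing human KISS1R were plated 18 h at 37 °C, loaded with calcium dye for 1 h at 37 °C, then given compound by pin tool. Fluorescence (Ex/Em 480/540) was read kinetically for 3 min.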

[5] = G protein-coupled receptor (GPCR) small molecule agonists, calcium flux assay: HEK293 wild type cell line counter screen (AID 1920065)
Procedure, shortened: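 Cells were plated and cultured 18 h at 37 C/5% CO2, then loaded with calcium dye for 1 h at 37 C. Compounds in DMSO were pin-transferred in agonist mode, and fluorescence (Ex/Em 480/540) was read kinetically for 3 min at 1 s intervals.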

[6] = p53 small molecule agonists, cell-based qHTS assay with human liver microsomes (AID 1963577)
Procedure, shortened: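 Fluorescence of the beta-lactamase reporter in p53RE-bla cells, detected with LiveBLAzer substrate (2 h, room temperature, dark), served as the read-out after 16 h compound exposure at 37 C with human liver microsomes and NADPH, each 0.5 mg/mL final.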

[7] = p53 small molecule agonists, cell-based qHTS assay with rat liver microsomes (AID 1963578)
Procedure, shortened: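 Cells carrying a p53 response element–beta-lactamase reporter were plated and rested 5 h, then dosed with compound in DMSO plus rat liver microsomes and NADPH, each at 0.5 mg/mL final. After 16 h at 37 C, LiveBLAzer substrate was added for 2 h.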

[8] = p53 small molecule agonists, cell-based qHTS assay with human liver microsomes: qHTS cell viability counter screen (AID 1963579); also: nearly all actives have a fitted effect of over 45% in size
Procedure, shortened: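 Cytotoxicity counter screen: p53RE-bla, 4,000 cells/well; 5 h settle, 37 C/5% CO2; cpd + HLM 0.5 mg/mL + NADPH 0.5 mg/mL (final); 16 h, 37 C; CellTiter-Glo, 30 min RT, luminescence.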

[9] = p53 small molecule agonists, cell-based qHTS assay with rat liver microsomes: qHTS cell viability counter screen (AID 1963580); also: nearly all actives have a fitted effect of over 45% in size
Procedure, shortened: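 Viability is assessed in parallel with the p53 reporter read: HCT-116 p53RE-bla cells receive compounds plus rat microsomes and NADPH (0.5 mg/mL final apiece), incubate 16 h at 37 C, and then CellTiter-Glo luminescence is recorded.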

[10] = p53 small molecule agonists, cell-based qHTS assay: qHTS cell viability counter screen (AID 1963581); also: nearly all actives have a fitted effect of over 45% in size
Procedure, shortened: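 p53RE-bla HCT-116 cells were exposed to compounds for 16 h at 37 C; after the beta-lactamase FRET read in the same wells, CellTiter-Glo was added and luminescence (intracellular ATP) read after 30 min at room temperature.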

[11] = p53 small molecule agonists, cell-based qHTS assay (AID 1963582; active = well fitted activation curve with a large enough effect in the signal ratio in the repeat runs, not every such curve was filed as active; the % refers to the signal ratio)
Procedure, shortened: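 p53RE-bla beta-lactamase reporter cells rested 5 h at 37 C/5% CO2, then received compounds in DMSO by pin transfer and were incubated 16 h at 37 C. LiveBLAzer B/G FRET substrate was loaded for 2 h at room temperature before fluorescence reading.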

[12] = target: 5-hydroxytryptamine receptor 2A (Homo sapiens) (UniProt P28223); assay: 5-hydroxytryptamine receptor 2A (HTR2A) small molecule antagonists, cell-based qHTS assay (AID 1963586); also: nearly all actives have a fitted effect of over 45% in size
Procedure, shortened: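 Antagonist-mode intracellular calcium assay: DOI (4 nM) added after 5 min compound pre-incubation at room temperature to dye-loaded HTR2A-CHO cells. Fluorescence followed for 3 min, sampled every second.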

[13] = target: 5-hydroxytryptamine receptor 2A (Homo sapiens) (UniProt P28223); assay: 5-hydroxytryptamine receptor 2A (HTR2A) small molecule agonists, cell-based qHTS assay (AID 1963587); also: nearly all actives have a fitted effect of over 30% in size
Procedure, shortened: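 CHO cells stably expressing human HTR2A, plated 18 h, loaded with calcium dye 1 h at 37 C. Agonist mode: compounds added and intracellular calcium fluorescence recorded kinetically for 2 min at 1 sec intervals.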

[14] = target: Muscarinic acetylcholine receptor M1 (Homo sapiens) (UniProt P11229); assay: Cholinergic receptor muscarinic 1 (CHRM1) small molecule antagonists, cell-based qHTS assay (AID 1963588); also: nearly all actives have a fitted effect of over 40% in size
Procedure, shortened: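 CHRM1-CHO calcium-flux assay, antagonist mode. Cells were seeded 18 h, dye-loaded 1 h at 37 C and given compound for 5 min at RT, then acetylcholine was added at 50nM. FDSS fluorescence was read 3 min; 15 concentrations, three runs.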

[15] = target: Muscarinic acetylcholine receptor M1 (Homo sapiens) (UniProt P11229); assay: Cholinergic receptor muscarinic 1 (CHRM1) small molecule agonists, cell-based qHTS assay (AID 1963589); also: nearly all actives have a fitted effect of over 35% in size
Procedure, shortened: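 CHO cells stably expressing human CHRM1, seeded 18 h at 37 C/5% CO2, dye-loaded 1 h at 37 C, then given compound in agonist mode; intracellular calcium fluorescence read kinetically at 1 s intervals. Fifteen concentrations, three independent runs.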

[16] = cAMP Responsive Elements (CRE) small molecule agonists, cell-based qHTS assay (AID 1963590)
Procedure, shortened: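 CRE-bla HEK 293T cells in DMEM with 10% dialyzed FBS, NEAA, pyruvate and 25 mM HEPES were plated 18 h at 37 C/5% CO2, then exposed to compounds in DMSO for 3 h before LiveBLAzer B/G FRET substrate addition.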

[17] = cAMP Responsive Elements (CRE) small molecule antagonists, cell-based qHTS assay (AID 1963591; active = well fitted inhibition curve with a large enough effect in the signal ratio in the repeat runs, not every such curve was filed as active; the % refers to the signal ratio)
Procedure, shortened: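 CRE-bla HEK293T cells were plated 18 h at 37 °C/5% CO2, pinned with compound in DMSO, then stimulated with NKH477 at 0.25 uM final for 3 h. LiveBLAzer B/G FRET substrate was added and plates incubated 2 h at room temperature.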

[18] = target: Beta-2 adrenergic receptor (Homo sapiens) (UniProt P07550); assay: Adrenergic beta2 receptor (ADRB2) small molecule antagonists, cell-based qHTS assay (AID 1963592); also: series mostly up to about 92 µM; nearly all actives have a fitted effect of over 50% in size
Procedure, shortened: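 Cells (CHO, stable ADRB2 overexpression) incubated 18-20hr at 37C; compounds added from DMSO; agonist mix (1nM isoproterenol, 100uM IBMX, 25uM Ro-20-1724) added; 0.5hr RT; d2-cAMP and anti-cAMP-cryptate added; 1hr RT; 665/615 nm read.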

[19] = target: D(2) dopamine receptor (Homo sapiens) (UniProt P14416); assay: Dopamine D2 receptor (DRD2) small molecule agonists, cell-based qHTS assay (AID 1963594); also: nearly all actives have a fitted effect of over 35% in size
Procedure, shortened: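 HEK293 cells stably expressing human DRD2, pre-treated with PDE inhibitor Ro20-1724 (0.1 mM final) and compound 10 min at room temperature, then stimulated with NKH477 (200nM […]) for 30 min. cAMP read by HTRF (665/620 nm).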

[20] = target: D(2) dopamine receptor (Homo sapiens) (UniProt P14416); assay: Dopamine D2 receptor (DRD2) small molecule antagonists, cell-based qHTS assay (AID 1963595; active = well fitted inhibition curve with a large enough effect in the signal ratio in the repeat runs, with a control signal flat; the % refers to the signal ratio)
Procedure, shortened: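 HEK293 cells stably expressing DRD2, preincubated with 0.1 mM Ro20-1724 and compounds 10 min, were stimulated with 200 nM NKH477 plus 12 nM quinpirole for 30 min at room temperature; cAMP measured by HTRF (665/620 nm).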
% is scaled to controls: 0 for no effect and ±100 for the full control effect.

Muscarinic acetylcholine receptor M1 (Homo sapiens), sequence (P11229 whole entry, looked up): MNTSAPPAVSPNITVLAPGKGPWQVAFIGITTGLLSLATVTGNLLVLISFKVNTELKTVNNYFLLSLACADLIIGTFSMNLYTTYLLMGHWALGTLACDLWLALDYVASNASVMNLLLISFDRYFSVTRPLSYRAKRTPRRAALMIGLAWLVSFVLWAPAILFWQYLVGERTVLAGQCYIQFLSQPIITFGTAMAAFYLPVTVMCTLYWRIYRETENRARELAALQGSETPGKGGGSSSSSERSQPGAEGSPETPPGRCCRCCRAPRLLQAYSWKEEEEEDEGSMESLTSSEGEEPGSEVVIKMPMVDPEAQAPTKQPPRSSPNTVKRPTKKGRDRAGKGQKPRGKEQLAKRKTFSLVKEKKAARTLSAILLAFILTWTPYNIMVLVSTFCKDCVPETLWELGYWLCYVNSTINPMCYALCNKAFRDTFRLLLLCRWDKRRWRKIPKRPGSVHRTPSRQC
KiSS-1 receptor (Homo sapiens), sequence (Q969F8 whole entry, looked up): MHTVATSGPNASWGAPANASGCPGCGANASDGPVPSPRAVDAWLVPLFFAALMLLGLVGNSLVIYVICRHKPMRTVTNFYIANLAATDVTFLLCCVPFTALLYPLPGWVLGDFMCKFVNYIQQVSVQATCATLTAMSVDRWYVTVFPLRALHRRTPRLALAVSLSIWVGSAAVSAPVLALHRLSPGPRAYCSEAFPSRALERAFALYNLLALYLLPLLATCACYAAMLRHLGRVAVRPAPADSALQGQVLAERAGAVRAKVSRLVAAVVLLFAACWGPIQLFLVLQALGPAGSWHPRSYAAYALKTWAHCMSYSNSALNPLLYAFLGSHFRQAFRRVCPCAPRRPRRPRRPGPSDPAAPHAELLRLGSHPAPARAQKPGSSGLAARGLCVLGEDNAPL
Gonadotropin-releasing hormone receptor (Homo sapiens), sequence (P30968 whole entry, looked up): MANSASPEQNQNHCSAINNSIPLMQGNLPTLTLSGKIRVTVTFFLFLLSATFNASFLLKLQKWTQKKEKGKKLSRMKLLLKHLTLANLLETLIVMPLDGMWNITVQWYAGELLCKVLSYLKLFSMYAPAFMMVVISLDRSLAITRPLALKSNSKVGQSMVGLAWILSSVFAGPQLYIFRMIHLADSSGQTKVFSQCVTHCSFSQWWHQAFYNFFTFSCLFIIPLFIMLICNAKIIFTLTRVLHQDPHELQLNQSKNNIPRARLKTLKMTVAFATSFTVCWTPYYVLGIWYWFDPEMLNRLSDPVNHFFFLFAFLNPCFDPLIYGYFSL
5-hydroxytryptamine receptor 2A (Homo sapiens), sequence (P28223 whole entry, looked up): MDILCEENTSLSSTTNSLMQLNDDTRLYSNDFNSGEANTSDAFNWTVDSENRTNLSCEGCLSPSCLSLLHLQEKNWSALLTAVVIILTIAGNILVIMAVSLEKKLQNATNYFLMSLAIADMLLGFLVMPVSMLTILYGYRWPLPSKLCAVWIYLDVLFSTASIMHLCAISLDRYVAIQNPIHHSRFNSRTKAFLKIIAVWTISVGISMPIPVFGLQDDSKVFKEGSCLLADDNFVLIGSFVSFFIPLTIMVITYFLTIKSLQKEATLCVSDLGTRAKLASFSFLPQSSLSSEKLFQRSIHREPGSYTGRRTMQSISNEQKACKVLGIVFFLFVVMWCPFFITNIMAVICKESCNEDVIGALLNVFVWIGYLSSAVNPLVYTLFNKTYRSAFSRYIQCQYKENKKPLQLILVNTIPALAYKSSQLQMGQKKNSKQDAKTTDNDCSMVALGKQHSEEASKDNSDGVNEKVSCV
Beta-2 adrenergic receptor (Homo sapiens), sequence (P07550 whole entry, looked up): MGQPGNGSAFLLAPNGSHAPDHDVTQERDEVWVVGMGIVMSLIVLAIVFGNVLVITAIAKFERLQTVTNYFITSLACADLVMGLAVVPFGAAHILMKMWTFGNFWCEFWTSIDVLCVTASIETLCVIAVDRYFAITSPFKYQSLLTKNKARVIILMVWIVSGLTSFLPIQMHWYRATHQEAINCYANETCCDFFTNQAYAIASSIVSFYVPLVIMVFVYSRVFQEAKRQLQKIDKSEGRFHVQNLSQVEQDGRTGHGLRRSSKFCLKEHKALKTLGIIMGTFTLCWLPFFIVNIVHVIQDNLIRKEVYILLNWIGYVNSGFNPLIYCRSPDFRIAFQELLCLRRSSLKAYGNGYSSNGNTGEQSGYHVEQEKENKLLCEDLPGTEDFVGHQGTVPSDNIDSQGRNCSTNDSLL
D(2) dopamine receptor (Homo sapiens), sequence (P14416 whole entry, looked up): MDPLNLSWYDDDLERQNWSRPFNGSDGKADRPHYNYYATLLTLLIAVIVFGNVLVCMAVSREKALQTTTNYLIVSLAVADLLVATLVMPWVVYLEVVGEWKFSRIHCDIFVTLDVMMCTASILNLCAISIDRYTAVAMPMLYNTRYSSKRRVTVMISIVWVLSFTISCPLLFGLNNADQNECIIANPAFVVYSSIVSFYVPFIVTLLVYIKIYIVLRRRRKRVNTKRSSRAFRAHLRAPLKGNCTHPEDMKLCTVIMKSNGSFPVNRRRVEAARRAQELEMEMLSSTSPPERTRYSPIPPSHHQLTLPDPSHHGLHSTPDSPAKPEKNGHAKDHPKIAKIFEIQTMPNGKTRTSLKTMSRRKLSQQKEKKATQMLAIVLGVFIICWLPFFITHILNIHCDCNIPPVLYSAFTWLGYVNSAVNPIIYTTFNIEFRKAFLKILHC

CC(C)(C)CC(C)(C)c1ccc(Nc2ccc(C(C)(C)CC(C)(C)C)cc2)cc1
inactive: activity change, negative = cytotoxicity [1] 0.0348% [at 8.39 µM] | activity, positive = activation [2] -1.24% [at 8.39 µM] | activity change [3] 0.129% [at 5.22 µM, active compounds read high] | activation [4] 0.255% [at 6.97 µM] | activation [5] -0.517% [at 5.23 µM] | activation [6] -1.73% [at 5.99 µM] | activation [7] -0.0551% [at 5.99 µM] | activity change, negative = cytotoxicity [8] -1.28% [at 5.99 µM] | activity change, negative = cytotoxicity [9] -9.33% [at 5.99 µM] | activity change, negative = cytotoxicity [10] 0.663% [at 5.99 µM] | activation [11] 4.39% [at 5.99 µM] | activity, negative = inhibition [12] -0.349% [at 5.62 µM] | activation [13] 5.4% [at 7.02 µM] | activity, negative = inhibition [14] -10.6% [at 5.58 µM] | activation [15] 0.016% [at 6.97 µM] | activation [16] -1.83% [at 8.39 µM] | activity change, negative = inhibition [17] -1.43% [at 8.39 µM] | activity change, negative = inhibition [18] -0.838% [at 8.39 µM] | activation [19] 1.28% [at 8.39 µM] | activity change, negative = inhibition [20] -0.278% [at 8.38 µM]

CO/N=C(/C(=O)N[C@@H]1C(=O)N2C(C(=O)O)=C(COC(N)=O)CS[C@H]12)c1ccco1
inactive: Potency [1] | Potency [2] | Potency [3] | Potency [4] | Potency [5] | Potency [6] | Potency [7] | Potency [8] | Potency [9] | Potency [10] | Potency [11] | Potency [12] | Potency [13] | Potency [14] | Potency [15] | Potency [16] | Potency [17] | Potency [18] | Potency [19] | Potency [20]

C=CCCCCCCCCC(=O)OCCCC
inactive: Potency [1] | Potency [2] | Potency [3] | Potency [4] | Potency [5] | Potency [6] | Potency [7] | Potency [8] | Potency [9] | Potency [10] | Potency [11] | Potency [12] | Potency [13] | Potency [14] | Potency [15] | Potency [16] | Potency [17] | Potency [18] | Potency [19] | Potency [20]

C=COCCOCCOCCOC=C
inactive: Potency [1] | Potency [2] | Potency [3] | Potency [4] | Potency [5] | Potency [6] | Potency [7] | Potency [8] | Potency [9] | Potency [10] | Potency [11] | Potency [12] | Potency [13] | Potency [14] | Potency [15] | Potency [16] | Potency [17] | Potency [18] | Potency [19] | Potency [20]

OCC1(CO)COCOC1
inactive: Potency [1] | Potency [2] | Potency [3] | Potency [4] | Potency [5] | Potency [6] | Potency [7] | Potency [8] | Potency [9] | Potency [10] | Potency [11] | Potency [12] | Potency [13] | Potency [14] | Potency [15] | Potency [16] | Potency [17] | Potency [18] | Potency [19] | Potency [20]

NCCC(O)(P(=O)(O)O)P(=O)(O)O
inactive: Potency [1] | Potency [2] | Potency [3] | Potency [4] | Potency [5] | Potency [6] | Potency [7] | Potency [8] | Potency [9] | Potency [10] | Potency [11] | Potency [12] | Potency [13] | Potency [14] | Potency [15] | Potency [16] | Potency [17] | Potency [18] | Potency [19] | Potency [20]

NC(=O)c1ccccc1Cl
inactive: Potency [1] | Potency [2] | Potency [3] | Potency [4] | Potency [5] | Potency [6] | Potency [7] | Potency [8] | Potency [9] | Potency [10] | Potency [11] | Potency [12] | Potency [13] | Potency [14] | Potency [15] | Potency [16] | Potency [17] | Potency [18] | Potency [19] | Potency [20]
